18 compounds from PubChem BioAssay can be followed below.

The nature of this assay: Her2 expression decrease, cell viability multiplex – SKBR3 breast tumor cells, AlphaScreen, ATP viability, primary screen (AID 461).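 Note: percent of carrier control wells set as 100% viability.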 To be noted: SKBR3 Her2 protein level, 18-24 h, measured here: SKBR3 viability, ATP luminescence, at 10 µM.
In general, viability refers to a read-out of living cells in per cent, often relative to untreated cells. Take `Cc1ccc(CNC(=O)C2CCCN(S(=O)(=O)c3cnc[nH]3)C2)cc1` (stereo not drawn): the viability worked out at 94%.

In the case of `COc1cc2c(cc1OC)C(c1ccc(C)o1)CC(=O)N2` (stereo not drawn), the viability came out at 81.5%.

Take `COc1ccc(S(=O)(=O)Nc2ccc(F)c(Cl)c2)cc1OC`: the viability was found to be 97.5%.

In the case of `O=C(OCCN(CCOC(=O)c1ccncc1)S(=O)(=O)c1cccs1)c1ccncc1`, the viability was determined as 102%.

Turning to `N#CCCN(Cc1cccnc1)C(=O)Nc1ccc(Cl)c(Cl)c1`, the viability amounted to 118%.

`NC(=O)CN1C(=O)C(O)(CC(=O)c2ccccc2O)c2ccccc21` (stereo not drawn): the viability worked out at 92.5%.

Regarding `CCCOc1ccc(C2C(C(=O)OC)=CN(CCOC)C=C2C(=O)OC)cc1`, the viability came to 89%.

Consider `C(=N\c1c(-c2ccccc2)nc2n1CCS2)/c1ccccc1`, for which the viability is 102%.

With `COC(=O)c1cn(NC(=O)C2CCCO2)c(=O)c2ccccc12` (stereo not drawn), the viability is 109%.

As to `CCN1CCN(C(=O)C2CC(c3ccc(F)cc3)=NO2)CC1` (stereo not drawn), the viability is 91.5%.

`CCOC(=O)C1CCN(Cc2ccc(OC)c(C)c2OC)CC1`: the viability is 88.5%.

`Cn1c(NC(=O)c2ccccc2NC(=O)C(C)(C)C)nc2ccccc21`: the viability was 95%.

As for `Cc1cccc(CN2CCC(CNC(=O)C3CCCN(S(=O)(=O)c4cnc[nH]4)C3)CC2)c1` (stereo not drawn), the viability was determined as 98%.

Regarding `CC1CC(NC(=O)c2cnc3n(c2=O)CCS3)CC(C)(C)C1` (stereo not drawn), the viability was 83.5%.

On to `CC1CCCN(S(=O)(=O)c2coc(C(N)=O)c2)C1` (stereo not drawn), for which the viability was 87.5%.

As for `O=C(NCc1ccc2c(c1)OCO2)C1CCCN(S(=O)(=O)c2cccc3cccnc23)C1` (stereo not drawn), the viability is 95.5%.

Regarding `CC(C)(O)C#Cc1ccc(C(=O)N2CCN(C(=O)c3ccco3)CC2)cc1`, the viability was found to be 102%.

As for `COC(=O)C1=C(C)Nc2nnnn2C1c1ccc(Cl)cc1Cl` (stereo not drawn), the viability was 110%.
